31 compounds from PubChem BioAssay (Tox21) can be followed below.

Molecules are shown by their SMILES. Where “and” joins values, the source holds several entries; their conditions need not be identical. Identical values can stand only once. Calls of active or inactive are those of the source. Unless noted, calls come from the whole dose curve.
% is set by controls: 0 for no effect and ±100 for the full control effect; potency is the fitted concentration of half-maximal effect.

Chain of Estrogen receptor (Homo sapiens) (P03372 whole entry, looked up): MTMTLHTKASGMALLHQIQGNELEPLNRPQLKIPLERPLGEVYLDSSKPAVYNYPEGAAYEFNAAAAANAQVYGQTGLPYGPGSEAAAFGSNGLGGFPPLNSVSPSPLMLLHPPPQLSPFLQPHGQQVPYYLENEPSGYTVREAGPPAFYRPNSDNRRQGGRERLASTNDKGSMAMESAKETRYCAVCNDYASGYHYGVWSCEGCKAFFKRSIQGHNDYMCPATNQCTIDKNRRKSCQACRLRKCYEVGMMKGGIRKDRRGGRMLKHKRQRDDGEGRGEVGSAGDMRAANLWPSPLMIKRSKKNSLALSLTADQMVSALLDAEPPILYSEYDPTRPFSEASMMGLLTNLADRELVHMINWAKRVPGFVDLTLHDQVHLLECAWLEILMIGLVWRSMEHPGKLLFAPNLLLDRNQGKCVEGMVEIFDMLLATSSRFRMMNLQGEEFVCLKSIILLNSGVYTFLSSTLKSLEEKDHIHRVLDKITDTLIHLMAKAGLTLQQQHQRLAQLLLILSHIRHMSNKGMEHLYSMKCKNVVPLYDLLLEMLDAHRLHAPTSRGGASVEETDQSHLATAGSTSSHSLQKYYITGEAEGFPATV

One assay concerns the target Estrogen receptor (Homo sapiens) (UniProt P03372). Description: qHTS assay to identify small molecule agonists of the estrogen receptor alpha (ER-alpha) signaling pathway (AID 743075).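 Note: HEK293 GripTite cells with ER-alpha and UAS-driven beta-lactamase reporter.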 The note with it: HEK293 ER-alpha-UAS-bla, beta-lactamase FRET ratio, 18 h; series mostly up to 70.1 µM; activation: at the top concentration.
With `Cc1cc(O)c2c(c1)O[C@@]1(C)CC[C@H]3C(C)(C)CCCC34CO[C@@H]2[C@H]41` (stereo partly drawn), the “activation” value was -1.86% (inactive).
With `CCN(CC)CCC(=O)N1c2ccccc2Sc2ccc(C(F)(F)F)cc21`, the “activation” value was 5.97% (inactive).
On to `CN1CCN(CCC=C2c3ccccc3Sc3ccc(S(=O)(=O)N(C)C)cc32)CC1`, for which the “activation” value is -1.92% (inactive).
As for `C=C1CC[C@@H]2[C@](C)(CO)[C@H](O)CC[C@@]2(C)[C@@H]1C/C=C1/C(=O)OC[C@H]1O`, the “activation” value was -1.54% (inactive).
Turning to `CCN(CC)CCC(=O)N1c2ccccc2Sc2ccc(Cl)cc21`, the “activation” value was 4.4% (inactive).
Consider `CC(=O)[C@]1(O)Cc2c(O)c3c(c(O)c2[C@@H](O[C@H]2C[C@H](N)[C@H](O)[C@H](C)O2)C1)C(=O)c1c(O)cccc1C3=O`, for which the Potency was 3.38 µM [inconclusive] (active) and 6.01 µM [inconclusive] (active).
Regarding `CC(C)N=c1cc2n(-c3ccc(Cl)cc3)c3ccccc3nc-2cc1Nc1ccc(Cl)cc1`, the “activation” value was -4.65% [at 32.9 µM] (inactive).
Take `COc1ccc(C2NC(=S)N3C(c4ccc(OC)c(OC)c4)NC(=S)N23)cc1OC` (stereo not drawn): the “activation” value is -1.03% (inactive).
Consider `CO[C@H]1C[C@H](O[C@H]2[C@H](C)O[C@@H](O[C@@H]3/C(C)=C/C[C@@H]4C[C@@H](C[C@]5(C=C[C@H](C)[C@@H](C6CCCCC6)O5)O4)OC(=O)[C@@H]4C=C(C)[C@@H](O)[C@H]5OC/C(=C\C=C\[C@@H]3C)[C@]54O)C[C@@H]2OC)O[C@@H](C)[C@@H]1O`, for which the “activation” value was -2.06% (inactive).
Turning to `CN(C)CCCN1c2ccccc2C(C)(C)c2ccccc21`, the “activation” value is 1.64% (inactive).
Regarding `O=C1CSC2(CCN(CCCN3c4ccccc4Sc4ccc(Cl)cc43)CC2)N1`, the “activation” value was -1.25% (inactive).
As for `C=C1CC[C@H](O)CC1=C/C=C1\CCC[C@]2(C)[C@@H]([C@H](C)CC[C@@H](O)C(C)(C)O)CC[C@@H]12`, the “activation” value is -5.21% (inactive).
The same measure, in the same setting: with `CN(C)C(=O)CCSC(SCCC(=O)O)c1cccc(/C=C/c2ccc3ccc(Cl)cc3n2)c1` (stereo not drawn) the figure was -4.48% (inactive); with `CCc1ccc2c(c1)N(CC(C)CN(C)C)c1ccccc1S2` (stereo not drawn), 4.23% (inactive).
For the compound `OC[C@H]1OC([S-])[C@H](O)[C@@H](O)[C@@H]1O.[Au+]` (stereo partly drawn), the “activation” value was 6.9% (inactive).
Still for that read-out and setting: with `C=C1C(=C/C=C2\CCC[C@]3(C)[C@@H]([C@H](C)CCCC(C)(C)O)CC[C@@H]23)C[C@@H](O)C[C@@H]1O` the figure was 1% (inactive).
For the compound `C#C[C@]1(O)CC[C@H]2[C@@H]3CCC4=C/C(=N/O)CC[C@@H]4[C@H]3CC[C@@]21CC`, the Potency is 151 nM [inconclusive] (active).
Regarding `CCN(CC)CCOc1ccc(-c2nc3cc(Cl)ccc3s2)cc1`, the “activation” value was 8.03% (inactive).
Regarding `CC1=C(/C=C/C(C)=C/C=C/C(C)=C/C(=O)Oc2c(C)c(C)c3c(c2C)CC[C@@](C)(CCC[C@H](C)CCC[C@H](C)CCCC(C)C)O3)C(C)(C)CCC1`, the “activation” value is 6.62% (inactive).
As to `CC(CN1c2ccccc2Sc2ccc(S(=O)(=O)N(C)C)cc21)N(C)C` (stereo not drawn), the “activation” value is 5.18% (inactive).
On to `COc1ccc(C[C@H](N)C(=O)N[C@H]2[C@@H](O)[C@H](n3cnc4c(N(C)C)ncnc43)O[C@@H]2CO)cc1`, for which the “activation” value was -5.39% (inactive).
`CC(C)N1CCN(c2ccc(OC[C@H]3CO[C@](Cn4cncn4)(c4ccc(Cl)cc4Cl)O3)cc2)CC1`: the “activation” value is -0.996% [at 32.9 µM] (inactive).
For `CC(C)(C)NC[C@H](O)COc1ccccc1C1CCCC1`, the “activation” value is 1.8% [at 32.9 µM] (inactive).
As for `CC(=O)Oc1cc(C)c(OC(C)=O)c2ccccc12`, the “activation” value is 6.8% (inactive).
`C=C1CC[C@H](O)CC1=C/C=C1\CCC[C@]2(C)[C@@H]([C@H](C)CCCC(C)(C)O)CC[C@@H]12`: the “activation” value is -0.754% (inactive).
Still for that read-out and setting: the value for `CN1CCN(CCCN2c3ccccc3Sc3ccccc32)CC1` was 7.56% (inactive).
With `Clc1cc(Cl)c(OCC#CI)cc1Cl`, the “activation” value was -1.48% (inactive).
As for `C[C@H]1[C@@H](OC(=O)CCC(=O)O)O[C@@H]2OC3(C)CC[C@H]4[C@H](C)CC[C@@H]1[C@@]24OO3`, the “activation” value was -1.95% (inactive).
In the case of `CN1CCCC(CN2c3ccccc3Sc3ccccc32)C1` (stereo not drawn), the “activation” value is 4.91% (inactive).
In the case of `S=C1SCN(Cc2ccccc2)CN1Cc1ccccc1`, the “activation” value is 4.5% (inactive).

For the next assay the target is unchanged. The assay can be described thus: qHTS assay to identify small molecule agonists of the estrogen receptor alpha (ER-alpha) signaling pathway using the BG1 cell line (AID 743079; active = well fitted activation curve with a large enough effect in the repeat runs; inconclusive = weak or mixed curves, or effect the other way; inactive = no such curve, though single readings can be large or run the other way; note: nearly all actives have a fitted effect of over 20% in size). The note with it: BG1Luc4E2 cells, ERE-luciferase agonist, 22 h; activation: at 70.3 µM (top of the series).
On to `CN1CCN(CCC=C2c3ccccc3Sc3ccc(S(=O)(=O)N(C)C)cc32)CC1`, for which the “activation” value was -34.1% (inactive).
`C=C1CC[C@@H]2[C@](C)(CO)[C@H](O)CC[C@@]2(C)[C@@H]1C/C=C1/C(=O)OC[C@H]1O`: the “activation” value was -18.8% (inactive).
Still for that read-out and setting: with `CC(C)N=c1cc2n(-c3ccc(Cl)cc3)c3ccccc3nc-2cc1Nc1ccc(Cl)cc1` the figure was -28.4% [at 32.5 µM] (inactive); with `COc1ccc(C2NC(=S)N3C(c4ccc(OC)c(OC)c4)NC(=S)N23)cc1OC` (stereo not drawn), -0.341% (inactive); with `CN(C)CCCN1c2ccccc2C(C)(C)c2ccccc21`, 0.271% (inactive).
Regarding `CN(C)C(=O)CCSC(SCCC(=O)O)c1cccc(/C=C/c2ccc3ccc(Cl)cc3n2)c1` (stereo not drawn), the Potency was 2370 nM (active).
With `CCc1ccc2c(c1)N(CC(C)CN(C)C)c1ccccc1S2` (stereo not drawn), the “activation” value is -14.4% (inactive).
With `OC[C@H]1OC([S-])[C@H](O)[C@@H](O)[C@@H]1O.[Au+]` (stereo partly drawn), the “activation” value was 1.17% (inactive).
For `C#C[C@]1(O)CC[C@H]2[C@@H]3CCC4=C/C(=N/O)CC[C@@H]4[C@H]3CC[C@@]21CC`, the Potency was 42.2 nM (active).
In the case of `CC1=C(/C=C/C(C)=C/C=C/C(C)=C/C(=O)Oc2c(C)c(C)c3c(c2C)CC[C@@](C)(CCC[C@H](C)CCC[C@H](C)CCCC(C)C)O3)C(C)(C)CCC1`, the “activation” value is -26.3% (inactive).
On to `CC(CN1c2ccccc2Sc2ccc(S(=O)(=O)N(C)C)cc21)N(C)C` (stereo not drawn), for which the “activation” value is -22.2% (inactive).
As for `CC(C)N1CCN(c2ccc(OC[C@H]3CO[C@](Cn4cncn4)(c4ccc(Cl)cc4Cl)O3)cc2)CC1`, the “activation” value is -18.3% [at 32.5 µM] (inactive).
On the same count and under the same terms, with `CC(C)(C)NC[C@H](O)COc1ccccc1C1CCCC1` the figure was -7% [at 32.5 µM] (inactive); with `C[C@@H]1CCC2[C@@H](C)[C@@H](O)O[C@@H]3O[C@@]4(C)CC[C@@H]1[C@@]23OO4` (stereo partly drawn), -13.5% (inactive).
On the same count and under the same terms, the value for `CN1CCN(CCCN2c3ccccc3Sc3ccccc32)CC1` was 1.11% (inactive); that for `C[C@H]1[C@@H](OC(=O)CCC(=O)O)O[C@@H]2OC3(C)CC[C@H]4[C@H](C)CC[C@@H]1[C@@]24OO3` was 0.705% (inactive).
As for `CN1CCCC(CN2c3ccccc3Sc3ccccc32)C1` (stereo not drawn), the “activation” value was 0% (inactive).
Consider `S=C1SCN(Cc2ccccc2)CN1Cc1ccccc1`, for which the Potency is 26600 nM (active).
